This note sets out measurements from PubChem BioAssay (NCI).

Several values for one entry are separate records, joined by “and”; a condition that tells them apart may be missing. Identical values can stand only once. The panel holds about 83,000 compounds, 20% with a hit somewhere; the sample as a whole holds those more often.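 How to read the values: 0–100, growth inhibition (40 = 60% inhibited); 0, no net growth; -100 to 0, cell death (-40 = 40% of starting cells died; -100 = all dead).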 Unmarked numbers belong to inactive results. Activity calls are given as the source filed them. The calls were made as follows: active = growth percent below 10; inactive = the rest.

Holding throughout (test): NCI-60 one-dose screen, 48 h (100 = growth as untreated, 0 = no growth, -100 = all killed)
One assay has as its system NCI-H226 lung. The note with it: 10 µM.
The test system of another assay is NCI-H322M lung. The note with it: 10 µM.
Another assay deals with HOP-62 NSCLC. The note with it: 10 µM.
The subject of the next assay is NCI-H460 lung. To be noted: 10 µM.
A further assay relates to HOP-92 NSCLC. To be noted: 10 µM.
The test system of the next assay is NCI-H522 lung. The note with it: 10 µM unless noted.
Another assay has as its system A549/ATCC NSCLC. To be noted: 10 µM.
The subject of a further assay is 786-0 renal. To be noted: 10 µM.
Another assay concerns COLO 205 colon. The note with it: 10 µM.
Another assay concerns DU-145 prostate. The note with it: 10 µM unless noted.
Another assay concerns K-562 leukemia. The note with it: 10 µM.
The next assay concerns MALME-3M melanoma. To be noted: 10 µM.
In a further assay the test system is MDA-MB-231 breast. The note with it: 10 µM.
Another assay deals with RXF 393 renal. To be noted: 10 µM unless noted.
Another assay has as its system SF-268 CNS. To be noted: 10 µM.
The subject of the next assay is SF-295 CNS. The note with it: 10 µM.
A further assay has as its system SF-539 CNS. The note with it: 10 µM.
The test system of another assay is M14 melanoma. To be noted: 10 µM.
The test system of another assay is UACC-257 melanoma. To be noted: 10 µM.

For the molecule `COC1OCC(O)C(O)C1O` (stereo not given), the growth is 108% with NCI-H226 lung; 99.8% in the assay with NCI-H322M lung; 102% in the assay on HOP-62 NSCLC; 104% in the assay on NCI-H460 lung; 103% with HOP-92 NSCLC; 97.5% in the assay with NCI-H522 lung. Moreover, the growth in the assay with A549/ATCC NSCLC is 101%; in the assay on 786-0 renal, 101%; in the assay on COLO 205 colon, 107%; in the assay on DU-145 prostate, 105%; in the assay with K-562 leukemia, 104%; with MALME-3M melanoma, 103%. Moreover, the growth is 110% with MDA-MB-231 breast; 106% in the assay with RXF 393 renal; 98.4% with SF-268 CNS; 105% in the assay on SF-295 CNS; 107% with SF-539 CNS; 101% with M14 melanoma.
On to `Oc1ccc(N=Nc2ccccn2)c(O)c1`, for which the growth was 21.1% in the assay on NCI-H226 lung; 31.6% with NCI-H322M lung; 15.8% in the assay with HOP-62 NSCLC; 8.17% (active) in the assay with NCI-H460 lung; 57.6% in the assay on HOP-92 NSCLC; 29.3% in the assay with NCI-H522 lung. For the same molecule, the growth in the assay on A549/ATCC NSCLC was 17.5%; in the assay on 786-0 renal, 10.3%; in the assay on COLO 205 colon, 8.83% (active); with DU-145 prostate it was 24.5%; with MALME-3M melanoma, 36.1%; in the assay with MDA-MB-231 breast it was 35.7%. The growth in the assay on RXF 393 renal is 43.4%; in the assay on SF-268 CNS it was 20.6%; with SF-295 CNS, 20%; in the assay with SF-539 CNS, 13.1%; in the assay with UACC-257 melanoma, 3.09% (active).
On to `CCCC1CCC(=C2C(=O)CCC2=O)O1` (stereo not given), for which the growth is 102% and 108% in the assay on NCI-H226 lung; 90.9% and 96.9% in the assay on NCI-H322M lung; 90.6% and 101% in the assay with HOP-62 NSCLC; 101% and 113% in the assay with NCI-H460 lung; 103% with HOP-92 NSCLC; 121% and 83.9% in the assay with NCI-H522 lung. The growth is 110% and 97.5% in the assay on A549/ATCC NSCLC; 105% and 92.9% in the assay on 786-0 renal; 100% and 99.2% with COLO 205 colon; 102% and 92.3% in the assay with DU-145 prostate; 145% and 121% in the assay with K-562 leukemia; 103% and 101% in the assay with MALME-3M melanoma. The growth with MDA-MB-231 breast was 102% and 101%; in the assay with RXF 393 renal it was 103% and 97.7%; in the assay with SF-268 CNS, 100% and 107%; in the assay on SF-295 CNS, 97.3% and 89.8%; in the assay on SF-539 CNS it was 92.7% and 96.7%; in the assay on UACC-257 melanoma it was 106% and 95.3%. Also, the growth in the assay on M14 melanoma was 100% and 74.4%.
Turning to `COC(=O)C1=COC(C)C2C[n+]3ccc4c([nH]c5ccccc54)c3CC12` (stereo not given), the growth in the assay on NCI-H226 lung was 87.1% and 71.2%; in the assay with NCI-H322M lung it was 107% and 95.9%; in the assay with HOP-62 NSCLC it was 94.7% and 88.3%; with NCI-H460 lung it was 113% and 95.1%; with HOP-92 NSCLC it was 92.2% and 75.9%; in the assay on NCI-H522 lung, 99.2% and 76.1%. The growth in the assay with A549/ATCC NSCLC is 103% and 76.7%; in the assay with 786-0 renal, 102% and 107%; in the assay with COLO 205 colon it was 106% and 99.7%; in the assay with DU-145 prostate, 112% and 108%; in the assay with K-562 leukemia it was 93.7% and 85.2%; in the assay with MALME-3M melanoma it was 105% and 93.8%. Besides, the growth with MDA-MB-231 breast is 101% and 73.2%; in the assay with RXF 393 renal, 112%; in the assay with SF-268 CNS, 99.1% and 96.2%; with SF-295 CNS, 102% and 90.8%; in the assay with SF-539 CNS, 105%; in the assay on UACC-257 melanoma it was 106% and 95.1%.
As to `N=S(c1ccccc1[N+](=O)[O-])c1ccccc1[N+](=O)[O-]`, the growth in the assay on NCI-H226 lung was 52.7%; in the assay with NCI-H322M lung it was 93.4%; with HOP-62 NSCLC, 124%; with NCI-H460 lung, 104%; in the assay on HOP-92 NSCLC, -1.88% (active); in the assay on NCI-H522 lung, -77.5% (active). For the same molecule, the growth with A549/ATCC NSCLC was 90.3%; in the assay on 786-0 renal it was 39.7%; with COLO 205 colon, 2.39% (active); in the assay on DU-145 prostate, 80.4%; with K-562 leukemia it was 1.79% (active); with MALME-3M melanoma, 74.5%. In addition, the growth was 91.4% in the assay with MDA-MB-231 breast; 79% in the assay on RXF 393 renal; 90.2% with SF-268 CNS; 99.5% in the assay with SF-295 CNS; 39.2% with SF-539 CNS; 89.7% in the assay with UACC-257 melanoma. Also, the growth in the assay on M14 melanoma was 60.2%.
Turning to `O=C(Nc1ccc(C(=O)O)c(O)c1)c1ccccc1`, the growth in the assay on NCI-H226 lung is 101%; with NCI-H322M lung it was 100% and 97.7%; with HOP-62 NSCLC it was 95.3% and 91.7%; with NCI-H460 lung it was 109%; in the assay on HOP-92 NSCLC, 81.4% and 103%; in the assay on NCI-H522 lung, 93.3% and 89.8%. Also, the growth with A549/ATCC NSCLC is 101% and 95.6%; in the assay on 786-0 renal it was 109% and 97%; with COLO 205 colon, 102% and 130%; in the assay on DU-145 prostate it was 108% and 126%; with K-562 leukemia, 101% and 102%; in the assay with MALME-3M melanoma, 88.5% and 92.3%. Also, the growth in the assay on MDA-MB-231 breast is 98.5% and 104%; in the assay on RXF 393 renal, 112% and 107%; in the assay on SF-268 CNS it was 108% and 121%; in the assay with SF-295 CNS it was 106% and 95.1%; with SF-539 CNS, 98% and 104%; in the assay with UACC-257 melanoma it was 98.5% and 94.3%.
Consider `CCC(C)(C)c1cc(O)c(C(C)(C)CC)cc1O`, for which the growth in the assay with NCI-H226 lung is 41.8%; in the assay with NCI-H322M lung, 45.6%; with HOP-62 NSCLC, 54.8%; in the assay with NCI-H460 lung, 21.2%; in the assay with HOP-92 NSCLC, -7.38% (active); in the assay with A549/ATCC NSCLC it was 49.9%. In addition, the growth with COLO 205 colon was 40.7%; in the assay on DU-145 prostate, 76.5%; in the assay on K-562 leukemia it was 39.8%; in the assay on MALME-3M melanoma, 102%; in the assay on MDA-MB-231 breast, 6.91% (active); in the assay with RXF 393 renal, 32.5%. Besides, the growth was 43.3% in the assay on SF-268 CNS, 24.6% with SF-295 CNS, 43% with SF-539 CNS and 51% with UACC-257 melanoma.
